# hgDAF12 agonist – activates the H. glycines DAF-12 receptor ligand-binding domain | hit rate 1.8% among 370,000 | AID 687014 | activation, % at 6.8 µM | HEK293 GAL4-hgDAF12 UAS-luciferase reporter, agonist luminescence; normalized to butyrate control;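 active = activation above a cutoff set at the mean of all screened compounds plus 3 SD, cut at about 10% in these data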;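 also: 0% = DMSO wells and 100% = sodium butyrate wells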
# esBAF inh – blocks esBAF chromatin remodeling in mouse ES cells; Bmi1-luciferase knock-in reporter, 24 h; 100% = twice the neutral-well signal; reporter increase, % at 12.5 µM; hit rate 2% among 350,000; in the data active = activation above about 40%; inconclusive = no clear call, values can overlap the other calls;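 also: 0% = median of the plate's neutral control wells and 100% = double that signal; a rise in the Bmi1 reporter signal indicates esBAF inhibition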
# ssDAF12 agonist – S. stercoralis DAF-12 activation, primary screen; AID 652126; activation, % at 6.8 µM; hit rate 1% among 370,000; HEK293 ssDAF-12/GRIP1 lit1-tk-luc reporter, luminescence; % of 3 µM dafachronic acid response;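 active = activation above the mean over all tested compounds plus 3 SD, cut at about 0.9% in these data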;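 also: 0% = DMSO-only wells and 100% = 3 µM delta7-dafachronic acid wells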
# Wnt bcat act – activates Wnt/beta-catenin signaling in a reporter cell assay; hit rate 1.2% among 300,000; AID 743398; activation, % at 9.35 µM; activator, plate reader; in the data active = activation above about 30%, passing the limit was not always enough; inconclusive = no clear call, values can overlap the other calls;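 also: 0% = neutral control wells and 100% = positive control wells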
# hcDAF-12 act – activators of H. contortus DAF-12 nuclear receptor | activation, % at 6.8 µM | hit rate 1.4% among 370,000 | AID 652067 | HEK293 hcDAF-12 lit1-tk-luc reporter, luminescence; 0% DMSO, 100% Δ7-dafachronic acid;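 active = activation above the mean of all tested compounds plus 3 SD, cut at about 5.5% in these data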;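 also: 100% = response to 3 µM Δ7-dafachronic acid high control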
# DAX1 inh – DAX1 (NR0B1) inhibition, primary screen; AID 652010; HEK293T StAR-luciferase reporter, SF-1/DAX-1 repression relief; inhibition, % at 6.8 µM; hit rate 1.1% among 370,000;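 active = inhibition above the mean over all tested compounds plus 3 SD, cut at about 3.6% in these data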;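 also: 0% = DAX-1 cells with DMSO and 100% = cells lacking DAX-1 with DMSO; higher inhibition means more luminescence from relief of DAX-1 repression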
# hgDAF12 conf – hgDAF-12 agonism, confirmation assay | shares compounds with hgDAF12 agonist | HEK293 GAL4-hgDAF12 luciferase reporter, agonist mode; percent of butyrate response | activation, % at 6.8 µM | hit rate 80% among 3,300 | AID 743050;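 active = mean activation over triplicate wells above the hit cutoff derived from the earlier primary screen, cut at about 11% in these data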;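 also: 0% = DMSO low control and 100% = 2 mM sodium butyrate high control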
# LXR ag 2 – LXR-beta agonism as DAF-12 counter-screen. activation, % at 6.8 µM. 3,300 tested, under 10 active. shares compounds with hgDAF12 agonist. HEK293 Gal4-LXR luciferase reporter, 24 h;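 active = mean activation of the triplicate above a set limit carried over from the primary screen, none filed active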
# Target sequence (P55055 whole entry, looked up, the tested form may be a part): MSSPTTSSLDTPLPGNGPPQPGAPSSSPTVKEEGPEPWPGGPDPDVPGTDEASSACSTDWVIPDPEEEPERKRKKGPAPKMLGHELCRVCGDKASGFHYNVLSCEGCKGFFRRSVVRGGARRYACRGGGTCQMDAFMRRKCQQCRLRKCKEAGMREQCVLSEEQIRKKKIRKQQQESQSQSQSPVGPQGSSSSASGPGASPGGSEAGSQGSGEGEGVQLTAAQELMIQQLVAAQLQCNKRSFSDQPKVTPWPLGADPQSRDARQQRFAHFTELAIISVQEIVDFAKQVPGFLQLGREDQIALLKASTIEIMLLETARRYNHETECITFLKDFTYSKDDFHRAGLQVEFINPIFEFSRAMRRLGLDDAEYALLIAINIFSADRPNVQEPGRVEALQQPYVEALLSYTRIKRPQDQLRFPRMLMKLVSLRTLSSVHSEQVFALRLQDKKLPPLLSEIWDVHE
# * marks the source's active call; other numbers are inactive results; ? = inconclusive; / = not tested or not shown. Compounds with a hit are over-represented: about 4.2% of the library has one in this group of screens.
SMILES,hgDAF12 agonist,esBAF inh,ssDAF12 agonist,Wnt bcat act,hcDAF-12 act,DAX1 inh,hgDAF12 conf,LXR ag 2
CCC(=O)Nc1ccc2c(c1)C(=O)N(C)C[C@H](OC)[C@H](C)CN(C(=O)C1CC1)[C@H](C)CO2,/,0.6,/,/,/,/,/,/
C/C(=N\Nc1nc(C)cc(C)n1)c1ccc(N2CCOCC2)cc1,2.4,2.2,-1.0,0.7,-1.6,1.0,/,/
CCN(CC)c1ccc(/C=N/NC(=O)c2ccc(Br)o2)cc1,17.4*,/,0.2,-0.2,1.9,1.8,18.6*,0.7
C[C@@H]1CN([C@@H](C)CO)S(=O)(=O)c2ccc(/C=C/c3ccccc3)cc2O[C@@H]1CN(C)C(=O)CN1CCOCC1,/,7.7,/,/,/,/,/,/
C[C@@H]1CN([C@H](C)CO)C(=O)Cc2cc(NS(=O)(=O)c3cccs3)ccc2O[C@H]1CN(C)S(=O)(=O)c1ccc(F)cc1,/,0.6,/,/,/,/,/,/
Cc1cc(C(=O)CN2CCC(C)CC2)c(C)n1-c1ccc(F)cc1,14.0*,/,0.4,?,1.1,2.6,13.4*,0.8
O=C(NCC1CCCCC1)c1ccc(F)cc1Cl,3.5,17.8,-0.2,10.9,1.4,0.6,/,/
COc1ccc2cc(-c3ccn[nH]3)ccc2c1,14.2*,-22.9,0.5,35.3*,4.0,0.8,14.7*,0.7
Cc1ccsc1/C=c1\sc2ncnn2c1=O,13.7*,-4.2,-0.7,/,0.5,0.3,1.6,0.1
Cn1cc(C=O)c(-c2ccc3c(c2)OCCCO3)n1,4.0,29.4,0.3,11.3,0.5,1.0,/,/
COc1ccc(-c2ccc(C(=O)Nc3ccc(Cl)cc3)c3occc23)c(C)c1,17.6*,79.8*,-0.8,4.7,-0.4,2.0,7.9,0.4
Cc1ccc(-n2c(C)nn(CCOc3ccccc3)c2=O)cc1,13.3*,45.2*,-0.7,18.6,1.8,3.1,8.7,0.3
Brc1ccc(-c2nc(-c3cccnc3)no2)o1,8.9,30.6,-0.8,-1.0,3.5,-0.3,/,/
O=C(Nc1ccc(F)cc1)N[C@H]1C=C[C@H](CC(=O)N2CCOCC2)O[C@H]1CO,/,-6.6,/,/,/,/,/,/
Cc1cccnc1NC(=O)c1ccc2c(c1)OCCO2,4.9,/,0.0,-2.2,1.9,2.9,/,/
COCCNC(=O)C[C@H]1CC[C@@H]2[C@@H](COc3ccc(NC(=O)Nc4ccccc4)cc3C(=O)N2C)O1,/,3.9,/,/,/,/,/,/
Cc1ccc(OCc2cc(C(=O)NCCn3cccn3)no2)cc1C,3.9,13.0,-0.9,0.1,-0.5,0.6,/,/
O=C(Nc1ccc(Br)cn1)c1ccc2ccccc2c1,14.4*,55.7*,1.6*,16.7,4.5,1.9,19.3*,0.8
c1ccc(-c2csc(NC3CCCCC3)n2)cc1,19.7*,?,0.2,?,3.6,2.7,24.5*,1.0
OCCCN=c1cc(-c2ccccc2)oc2ccc(Cl)cc12,17.9*,72.3*,0.0,/,3.6,0.4,10.8*,0.3
COc1cc(C=O)ccc1OCc1cccc(Br)c1,13.6*,/,-1.0,41.7*,0.2,0.3,9.7,0.3
O=C(Nc1cccc(Cl)c1Cl)c1csc([C@H]2C[C@H](O)[C@@H](CO)O2)n1,14.7*,77.2*,0.4,42.1*,4.8,2.1,13.5*,0.6
O=C(OCc1cccnc1)C1=Cc2ccccc2OC1,14.4*,/,-1.2,-1.0,-1.3,0.6,3.4,0.1
CCCNC(=O)Nc1ccc2c(c1)C(=O)N(C)C[C@@H](OC)[C@H](C)CN(Cc1ccc(-c3ccccn3)cc1)[C@H](C)CO2,/,7.0,/,/,/,/,/,/
O=C(NCc1ccccc1)c1noc2c1CCCCC2,15.5*,34.4,0.1,/,2.4,2.6,13.0*,0.5
SMILES,hgDAF12 agonist,esBAF inh,ssDAF12 agonist,Wnt bcat act,hcDAF-12 act,DAX1 inh,hgDAF12 conf,LXR ag 2
O=C(c1ccco1)N1CCN(c2ncccn2)CC1,7.1,0.3,-1.3,1.4,-0.5,1.5,/,/
CC1=NN(C(=O)c2ccc(C)o2)C(O)(c2ccccc2)C1 (stereo unspecified),16.6*,/,-0.3,8.1,3.9,3.9*,-0.8,0.0
O=C(Nc1ccon1)c1cnc2sccn2c1=O,3.1,/,-0.8,/,2.6,0.1,/,/
Cc1noc(C)c1S(=O)(=O)Nc1ccc2c(c1)CC(=O)N([C@@H](C)CO)C[C@@H](C)[C@H](CN(C)C(=O)Nc1ccc3c(c1)OCO3)O2,/,5.6,/,/,/,/,/,/
COCCCNC(=O)C[C@@H]1C[C@@]2(C(=O)OC)CCCCC=C2N(Cc2ccc3c(c2)OCO3)C1=O,0.5,/,-1.3,-0.1,-1.4,1.9,/,/
c1ccc(Cc2nnc(-c3ccccc3)o2)cc1,13.7*,49.4*,0.3,56.2*,1.8,-0.2,10.1,0.4
COc1ccc(CCNC(=O)c2ccc3ccccc3n2)cc1OC,1.3,-5.4,-1.6,-3.1,-3.4,-0.5,/,/
Cc1ccc(NC(=S)c2nc3ccccc3[nH]2)cc1,14.4*,20.2,1.0*,29.4,6.5*,2.6,16.7*,0.7
COc1ccc(NC(=O)Nc2cc(C)ccc2OC)cc1,2.5,19.8,-1.6,/,-2.0,-0.3,/,/
C[C@H]1CN([C@@H](C)CO)C(=O)c2cccc(NC(=O)Nc3ccc(C(F)(F)F)cc3)c2O[C@@H]1CN(C)Cc1ccc(-c2ccccc2)cc1,/,3.2,/,/,/,/,/,/
c1ccc(-c2nnc(-c3ccccc3)c(-c3c[nH]c4ccccc34)n2)cc1,0.2,-1.7,-0.2,/,0.6,0.4,/,/
COc1cc(/C=N/NS(=O)(=O)c2ccc3ccccc3c2)ccc1OCc1ccc(C(=O)O)cc1,15.5*,-53.8,-0.3,9.2,2.9,3.1,12.7*,0.8
O=C(NC1CCCC1)[C@H]1[C@H](CO)[C@H]2Cn3c(ccc(C4=CCCCC4)c3=O)[C@@H]1N2CC1CC1,/,7.3,/,/,/,/,/,/
CC1CCN(C(=S)NCCc2ccccc2)CC1,14.2*,/,0.1,/,3.2,2.2,10.7*,0.6
C=CCOC(=O)/C(=C\c1ccccc1)NC(=O)c1ccc(C)cc1,10.0,/,-0.2,18.8,4.1,0.4,/,/
C(=C\c1ccccc1)/C=N/Nc1nc2ccccc2[nH]1,15.2*,/,-0.2,90.4*,3.2,1.0,16.8*,0.7
CCn1c(=O)[nH]c2ccccc2c1=O,-3.0,-11.2,-1.1,-2.1,0.3,0.5,/,/
Clc1ccc(C2=NNC(=NCc3ccccc3)SC2)cc1,0.8,/,-1.9,4.8,-1.5,-0.5,/,/
O=C1/C(=C/c2ccc(O)cc2)COc2ccccc21,15.0*,22.0,-1.1,31.0*,2.1,1.2,11.8*,0.7
O=C(/C=C/c1ccccc1)NCCC1=CCCCC1,14.1*,71.2*,-1.1,27.6,-1.3,1.9,12.0*,0.7

# From PubChem BioAssay
